# Screens deposited in PubChem BioAssay by several laboratories.
# This is a sample that favours compounds with a hit; in the whole collection about 21% have one here.
# CYP2C9 activ: increases human cytochrome P450 2C9 activity; recombinant CYP2C9, luciferin-H conversion, luminescence; hits give high values; factor 1 = untreated enzyme, 0 = blocked; hit rate 1.4% among 96,000; activation factor at 5 µM; P11712;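 active = activation factor of 2 or more for CYP2C9 at a 5 µM dose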;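 also: 0 = sulfaphenazole-blocked wells and 1 = vehicle-only wells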
# Target sequence (P11712 whole entry, looked up): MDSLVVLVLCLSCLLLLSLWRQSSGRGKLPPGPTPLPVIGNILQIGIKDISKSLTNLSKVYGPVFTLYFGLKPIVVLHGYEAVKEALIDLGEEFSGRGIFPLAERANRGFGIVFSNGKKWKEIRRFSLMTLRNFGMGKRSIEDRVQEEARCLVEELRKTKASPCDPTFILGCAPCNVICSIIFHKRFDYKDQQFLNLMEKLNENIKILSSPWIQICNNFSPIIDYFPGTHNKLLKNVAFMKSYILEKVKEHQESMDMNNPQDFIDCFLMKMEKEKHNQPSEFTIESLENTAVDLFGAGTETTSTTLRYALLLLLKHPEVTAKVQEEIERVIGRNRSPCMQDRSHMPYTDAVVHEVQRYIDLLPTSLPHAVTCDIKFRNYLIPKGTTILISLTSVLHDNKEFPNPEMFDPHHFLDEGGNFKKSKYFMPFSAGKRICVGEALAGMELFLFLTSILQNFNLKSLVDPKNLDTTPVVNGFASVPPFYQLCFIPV
# MRP reversal: reverses drug resistance mediated by MRP; H69AR cells + 2 uM doxorubicin, CellTiter-Glo, 72 h; differential viability (reversal), % at 10 µM; hit rate 0.04% among 85,000; AID 602;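 active = viability drop by adding the cancer drug above about 55%, with treated viability meeting a 40% cutoff, limit read from the data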;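 also: viability without doxorubicin minus viability with 2 µM doxorubicin for each compound; larger differential means the compound sensitizes cells more to doxorubicin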
# MRP1 act: activators of MRP-1; H69AR cells + doxorubicin, viability rescue, CellTiter-Glo; hit rate 0.61% among 140,000; viability increase, % at 10 µM;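 active = viability gain under doxorubicin at or above a set limit, the compound median plus 3 SD, cut at about 4.7% in these data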;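 also: MRP-1 overexpressing cells given doxorubicin 25 µM after compound pretreatment; 18-22 h compound pretreatment then 72 h with doxorubicin before readout; 0% = doxorubicin-only wells and 100% = vehicle-treated cells without doxorubicin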
# CYP2C9 inhib: inhibitors of human CYP2C9. CYP2C9 Supersomes, luciferin-H conversion, luminescence. inhibition, % at 5 µM. hit rate 20% among 96,000;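 active = blocking of liver enzyme CYP2C9 beyond about 50% at 5 µM, limit read from the data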
# CYP2C19 inh: human CYP2C19 inhibition | P33261 | CYP2C19 Supersomes, luciferin-H EGE luminescence, 30 min | inhibition, % at 5 µM | hit rate 21% among 96,000;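 active = CYP2C19 inhibition above a set limit at 5 µM in the primary screen, cut at about 50% in these data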;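 also: plate controls were negative control wells for no effect and 2.5 mM tranylcypromine positive control for full effect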
# CYP2C19 act: activators of human cytochrome P450 2C19; P33261; recombinant CYP2C19, luciferin-H EGE luminescence; hits give high values; 0 = fully inhibited enzyme, 1 = untreated enzyme; activation factor at 5 µM; 96,000 tested, under 10 active; AID 1025;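 active = activation factor of at least 2 at 5 µM in the primary screen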;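 also: 0 = wells with 2.5 mM tranylcypromine and 1 = vehicle-only wells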
# * = called active by the depositor; . = not tested or not shown.
SMILES,CYP2C9 activ,MRP reversal,MRP1 act,CYP2C9 inhib,CYP2C19 inh,CYP2C19 act
COc1ccc(C(C(=O)NC(C)(C)C)N(CC2CCCO2)C(=O)CCC(=O)Nc2cc(C)on2)cc1 (stereo unspecified),0.2,.,-2.1,83.5*,51.1*,0.5
O=C(CCNC(=O)c1ccccc1Cl)Nc1ccc(Cl)c(C(F)(F)F)c1,.,.,-2.8,.,.,.
COCc1[nH][nH]c(=O)c1C=Nc1ccc(Oc2ccccc2)cc1,0.7,-24.6,-1.6,29.1,66.1*,0.3
CCOC(=O)c1ccc(N2Cc3cc(C)c(C)cc3C2)cc1O,1.1,-8.0,.,-14.6,-14.4,1.1
COc1ccc(-c2nc(N3CCOCC3)nc3nn4c(C)c(CCC(=O)O)c(C)nc4c23)cc1,.,0.9,.,.,.,.
Cn1ncc2c(=O)n(/N=C/c3ccccc3)cnc21,.,.,-0.9,.,.,.
CC(C)(C)c1ccc(OCC(=O)NCc2ccco2)c(Br)c1,0.2,1.9,-3.9,76.3*,45.6,0.5
COc1cc2c(cc1OC)C(c1ccc(-c3cc(Cl)ccc3Cl)o1)=NCC2,0.1,4.3,-1.7,89.1*,72.8*,0.3
CCc1cc2c(=O)nc3n(c2s1)Cc1ccccc1/C3=C(/O)c1ccc(F)cc1,0.9,7.2,0.4,13.6,-2.2,1
CC(=O)Oc1ccc(Oc2ccc(-c3noc(C)n3)cc2)cc1,0.7,4.2,-2.0,27.4,24.2,0.8
Cc1ccc(CNC(=O)Nc2cccs2)cc1,0.9,2.0,-0.8,10.0,51.3*,0.5
Cn1c(=O)n(CCc2ccccc2)c(=O)c2c1nc1n2CCCN1CCc1ccccc1,0.1,-23.1,-2.2,93.2*,92.2*,0.1
Cc1nn(CC(=O)NC(C)c2ccccc2)c(=O)c2ccccc12 (stereo unspecified),1.5,-2.8,1.6,-53.8,13.3,0.9
COc1ccc(C(=O)OCCNC(=O)c2c(Cl)nc3ccccn23)cc1,0.6,14.4,0.4,44.6,75.0*,0.3
Cc1ccnc2nc(C(=O)NCCc3ccc(F)cc3)nn12,1.2,3.0,-1.3,-22.3,15.4,0.8
Cc1cccc(-c2nsc(SCC(=O)NCc3ccco3)n2)c1,0.3,7.1,-0.3,67.8*,21.3,0.8
Cc1cc(N2C(=O)C(O)=C(C(=O)c3ccco3)C2c2cccnc2)no1 (stereo unspecified),0.9,-10.4,-0.2,8.2,-0.9,1
O=C(c1ccco1)N1CCN(C(=O)C(Sc2ccccc2)c2ccccc2)CC1 (stereo unspecified),0.2,-2.8,-1.6,83.4*,78.2*,0.2
CCCC(=O)NCCc1cc(OC)c(OC)cc1Br,.,.,0.7,.,.,.
CCCOc1ccc(CSc2ncn[nH]2)cc1,0.8,14.5,7.4*,17.9,44.9,0.6
COc1cc2c(cc1OC)C1=NC(=O)CN1C(SCc1ccc(C)cc1)=N2,1,.,-3.4,0.2,-3.7,1
COCCCNC(CC(=O)Nc1ccccc1C(=O)OC)C(=O)O (stereo unspecified),.,-10.5,.,.,.,.
Cc1cc(NC(=O)C2CC(c3ccc(F)cc3)=NO2)n(-c2ccccc2)n1 (stereo unspecified),0.7,12.0,1.2,29.0,68.1*,0.3
CCCCCN(C(=O)NC(=O)Nc1ccccc1C)S(=O)(=O)c1ccccc1,.,.,-1.5,.,.,.
COCc1nnc(NC(=O)CSCc2ccccc2)s1,0.9,4.9,-1.8,13.4,5.4,0.9
SMILES,CYP2C9 activ,MRP reversal,MRP1 act,CYP2C9 inhib,CYP2C19 inh,CYP2C19 act
CCCCNC(=O)c1onc(CSc2cc(C)cc(C)c2)c1C(=O)O,0.3,.,-1.1,73.1*,25.0,0.8
CCC(C)Nc1nc(OC)nc(N(C)C#N)n1 (stereo unspecified),1.1,-15.8,-0.5,-9.6,6.5,0.9
Cn1c2c(c(=O)n(C)c1=O)C(C(F)(F)F)(C(F)(F)F)N=C(c1ccc(Cl)cc1)N2,0.1,.,-7.5,89.4*,14.3,0.9
N#Cc1c(N)oc(-c2ccc3c(c2)OCO3)c1-c1ccc2c(c1)OCO2,0.1,-0.7,-1.5,86.8*,95.6*,0
O=c1nc(-c2ccccc2)cc(C(F)(F)F)[nH]1,0.5,-15.1,-0.6,51.4*,12.9,0.9
COc1ccc(C(=O)NCCSC2CCCCC2)cc1,.,.,-0.1,.,.,.
O=C(COc1ccccc1)N1CCN(c2ccccc2)CC1,.,.,0.3,.,.,.
COC(=O)c1nn(-c2ccccc2)c(Sc2ccc(Br)cc2)c1/C=N/O,0.3,.,-4.8,73.4*,38.6,0.6
CN(C)S(=O)(=O)c1ccc(N2CCCC2)c(C(=O)Nc2nc(-c3ccc(F)c(F)c3)cs2)c1,.,.,-2.3,.,.,.
O=C(CNS(=O)(=O)c1ccc2ccccc2c1)OCc1csc(-c2ccccc2)n1,.,.,-2.6,.,.,.
Cc1cccc(NS(=O)(=O)c2cnc(Cl)c(Br)c2)n1,.,.,-0.7,.,.,.
O=C(c1ccccc1-c1nc(-c2ccc(Cl)cc2)no1)N1CCCC1,0.2,-22.3,-3.1,78.5*,42.7,0.6
CCN(CC(=O)Nc1c(C(=O)OC)[nH]c2ccccc12)c1ccc2c(c1)OCO2,0.3,6.3,-1.7,70.4*,50.2*,0.5
CCOC(=O)c1c(C)c(C(=O)Nc2ccc3c(c2)OCO3)c(C)n1C,1.2,-12.3,-1.2,-16.0,28.5,0.7
C=CCSc1nc2ccccc2n1Cc1nnc(-c2cccs2)o1,0.5,6.8,-0.7,52.7*,66.6*,0.3
O=C(Cc1ccccc1)N1CCN(C(=O)c2cccs2)CC1,0.8,0.0,-1.1,23.4,81.3*,0.2
CCCOC(=O)CSc1nc(N)c(C#N)c(CC)c1C#N,1,-12.3,0.7,4.0,24.7,0.8
COc1ccccc1N1C(=O)CCC1(C#N)c1ccccc1 (stereo unspecified),1,6.8,-0.4,4.5,2.8,1
CCOC(=O)C1=C(C)NC2=C(C1c1ccc([N+](=O)[O-])cc1)S(=O)(=O)c1ccccc12 (stereo unspecified),0.4,.,-3.3,62.1*,5.6,0.9
Cc1ccc(S(=O)(=O)N2CCOCC2)cc1C(=O)NCCCn1ccnc1,0.2,2.6,-0.4,75.5*,65.4*,0.3
Cc1cc(C)c(S(=O)(=O)N(CC(=O)N2CCCC2)C2CCCCC2)c(C)c1,0.4,-0.8,-3.1,58.5*,27.6,0.7
CCc1ccc(N2C(=O)CC(N(CC3CCCO3)C(=O)/C=C/C(=O)O)C2=O)cc1 (stereo unspecified),.,.,0.9,.,.,.
COc1ccc(CC(=O)Nc2cccc(C)n2)cc1OC,.,.,-1.7,.,.,.
CCc1nnc(NC(=O)Cn2nc(-c3ccccc3OC)ccc2=O)s1,0.4,-9.1,-2.2,62.9*,-15.9,1.2
Fc1ccccc1-c1csc(=Nc2cccnc2)n1CCCn1ccnc1,.,.,-3.5,.,.,.
